Consider 37 molecules from PubChem BioAssay (EPA / NIEHS).

Values joined by “and” are separate entries in the source; they are usually repeats but may differ in a detail not shown here. Identical values can stand only once. Some structures have more than one record in an assay (separate samples or runs), and their calls can disagree. Active and inactive are the calls of the source. Rule for the calls: active = hit-call score of the fitted dose curve at least 0.9, where 1 is the maximum; inactive = score below 0.9.

This test in a line: ATG_NFI_CIS: Attagene CIS-FACTORIAL HepG2 Assay for human Nuclear Factor I (NFI) (AID 2282989). The note with it: HepG2 cis-regulatory reporter, NFI response element transcription; actives raise or lower the signal. Here is the method: ATG_CIS is a cell-based, multiplexed-readout assay that uses HepG2, a human liver cell line, with measurements taken at 24 hours after chemical dosing in a 24-well plate.ATG_NFI_CIS is one of 52 assay component(s) measured or calculated from the ATG_CIS assay. It is designed to make measurements of mRNA induction, a form of inducible reporter, as detected with fluorescence intensity signals by Reverse transcription polymerase chain reaction (RT-PCR) and Capillary electrophoresis technology.Data from the assay component ATG_NFI_CIS was analyzed into 1 assay endpoint. This assay endpoint, ATG_NFI_CIS, was analyzed with bidirectional fitting relative to DMSO as the negative control and baseline of activity. Using a type of inducible reporter, measures of mRNA for gain or loss-of-signal activity can be used to understand the reporter gene at the transcription factor-level as they relate to the gene NFIA. Furthermore, this assay endpoint can be referred to as a primary readout, because this assay has produced multiple assay endpoints where this one serves a reporter gene function. To generalize the intended target to other relatable targets, this assay endpoint is annotated to the dna binding intended target family, where the subfamily is nuclear factor I.
Human liver HepG2 cells are transiently transfected with multiple reporter transcription units (MRTUs) in 6-well plates using FuGene 6 reagent (Roche; 3 ml FuGene/1 mg DNA). The MRTU constructs are regulated by a cis-regulating element (promoter). […] A major difference between the CIS and TRANS system is that in CIS activities of endogenous TFs are measured, whereas the TRANS assay evaluates changes in activities of exogenous, chimeric NR-Gal4 proteins. […] At the end of 24 hour incubation, total RNA was isolated using TriZol reagent (Invitrogen). The isolated RNA is then reverse-transcribed using oligo(dT) primer and Mo-MLV reverse transcriptase (Invitrogen) with DNAse I (Ambion) treatment for 30 min. The one-tenth of the produced cDNA was amplified by PCR using Taq DNA polymerase (Invitrogen) and two reporter sequence-specific primers. The PCR products were fluorescently labeled by primer extension with 6-arboxyfluorescein (6-FAM) 5'-labeled reporter sequence-specific primer (2 min at 95 C, 20 s at 68 C and 10 min at 72 C) and these products were digested with 5U of HpaI (New England Biolabs) for 2h at 37 C. The fragments were purified using Qiaquick PCR columns (Qiagen), analyzed on an ABI 3130xL genetic analyzer (Applied Biosystems) with peak positions identified by using a set of X-rhodamine (ROX)-labeled MapMarker1000 molecular weight standards (BioVentures). The raw capillary electrophoresis data was processed using Attagraph software (Attagene).
Turning to `CCc1ccc(C(=O)NN(C(=O)c2cc(C)cc(C)c2)C(C)(C)C)cc1`, the outcome was inactive.

Turning to `O=[N+]([O-])c1c(Cl)c(Cl)c(Cl)c(Cl)c1Cl`, the outcome was inactive.

As for `CC(C)OC(=O)Nc1cccc(Cl)c1`, the molecule was called inactive.

Regarding `OCCOc1ccccc1`, the call was inactive.

As for `COc1cc(OC)nc(NC(=O)NS(=O)(=O)c2cc(NC=O)ccc2C(=O)N(C)C)n1`, the molecule was classed as inactive.

`CC(C)N(C(=O)COc1nnc(C(F)(F)F)s1)c1ccc(F)cc1`: the result was inactive.

`C#CCN1C(=O)COc2cc(F)c(N3C(=O)C4=C(CCCC4)C3=O)cc21`: the call was inactive.

`O=C(O)C(F)(F)C(F)(F)C(F)(F)C(F)(F)C(F)(F)C(F)(F)C(F)(F)F`: the result was inactive.

For the molecule `Cc1cc(C)nc(NC(=O)NS(=O)(=O)c2ccccc2C(=O)OC2COC2)n1`, the call was inactive.

For the molecule `CCOCN(C(=O)CCl)c1c(C)cccc1CC`, the result was inactive.

Turning to `O=C(O)COc1ccc(Cl)cc1Cl`, the molecule was called inactive.

As for `O=C(O)CCCOc1ccc(Cl)cc1Cl`, the outcome was inactive.

As to `COP(=S)(OC)Oc1ccc(SC)c(C)c1`, the outcome was inactive.

With `C[C@H]1[C@H](c2ccc(Cl)cc2)SC(=O)N1C(=O)NC1CCCCC1`, the result was inactive.

For `O=S(=O)(O)C(F)(F)C(F)(F)C(F)(F)C(F)(F)C(F)(F)C(F)(F)C(F)(F)C(F)(F)F`, the molecule was classed as inactive and the concentration at half-maximal activity (AC50) is 133 µM (active).

Turning to `CCC(C)Nc1c([N+](=O)[O-])cc(C(C)(C)C)cc1[N+](=O)[O-]` (stereo not given), the outcome was inactive.

With `CCS(=O)(=O)c1cccnc1S(=O)(=O)NC(=O)Nc1nc(OC)cc(OC)n1`, the molecule was classed as inactive.

Consider `CC(C)(C)C(O)C(Oc1ccc(Cl)cc1)n1cncn1` (stereo not given), for which the result was inactive.

On to `O=C1c2ccccc2C(=O)N1SC(Cl)(Cl)Cl`, for which the outcome was inactive.

For `O=S1OCC2C(CO1)C1(Cl)C(Cl)=C(Cl)C2(Cl)C1(Cl)Cl` (stereo not given), the outcome was inactive.

As to `CC1(c2ccc(Oc3ccccc3)cc2)OC(=O)N(Nc2ccccc2)C1=O` (stereo not given), the molecule was called inactive.

Consider `N#Cc1c(Cl)c(Cl)c(Cl)c(C#N)c1Cl`, for which the result was inactive.

Regarding `CCN(CC)C(=O)SCc1ccc(Cl)cc1`, the outcome was inactive.

In the case of `CCOc1nc(NC)nc(NC(=O)NS(=O)(=O)c2ccccc2C(=O)OC)n1`, the molecule was called inactive.

Consider `Clc1ccccc1-c1nnc(-c2ccccc2Cl)nn1`, for which the outcome was inactive.

As for `COC(=O)c1ccccc1S(=O)(=O)NC(=O)Nc1nc(C)nc(OC)n1`, the molecule was classed as inactive.

In the case of `Oc1cc(Cl)ccc1Oc1ccc(Cl)cc1Cl`, the molecule was called inactive; the half-maximal activity concentration (AC50) is 14.8 µM (active) and 17.9 µM (active) and 5.97 µM (active).

As to `COC(=O)c1ccccc1S(=O)(=O)NC(=O)N(C)c1nc(C)nc(OC)n1`, the outcome was inactive.

Regarding `Cc1[nH]c(=O)n(C(C)(C)C)c(=O)c1Cl`, the call was inactive.

As for `CC1(C)C(C=C(Cl)Cl)C1C(=O)OC(C#N)c1ccc(F)c(Oc2ccccc2)c1` (stereo not given), the call was inactive.

In the case of `O=C(Nc1ccccc1)Nc1cnns1`, the AC50 is 80.9 µM (active).

As for `CCC(C)(C)C(=O)OC1=C(c2ccc(Cl)cc2Cl)C(=O)OC12CCCCC2`, the result was inactive.

Consider `N#CN`, for which the molecule was classed as inactive.

As for `Oc1ccc(Cl)cc1Cc1ccccc1`, the AC50 is 13.1 µM (active) and the outcome was inactive.

As to `CNC(=O)/C=C(\C)OP(=O)(OC)OC`, the result was inactive.

Turning to `COc1nn(CSP(=S)(OC)OC)c(=O)s1`, the call was inactive.

Regarding `O=[N+]([O-])/N=C1\NCCN1Cc1ccc(Cl)nc1`, the outcome was inactive.
